Reference: the supplement of paper PMC6555819

Columns and labels:
Experiment in all cases: PBM binding z-score (relative to random genomic background probes); higher = stronger binding; sequences stand for … in GC…GCGATTGACAGCGTAGAATGAAGG
[1] = system: RARb homodimer (NR concentration 270 nM)
Summary of the method: (§1)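 Ligand-free nuclear receptor dimers were bound for 1 h to custom Agilent 4×180K protein-binding microarrays. Detection used antibodies against each partner (one per run). Binding z-scores rest on regression-normalized fluorescence, with random background probes as the reference.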

[2] = system: RARg:RXRa (NR concentration 270 nM, RXRa partner concentration 90 nM)
Summary of the method: as §1

[3] = system: RARg homodimer (NR concentration 270 nM)
Summary of the method: as §1

[4] = system: RXRa DBDmut IVT, anti-RXR (DBD mutation: RXRa K156A/R161A, NR concentration 90 nM)
Summary of the method: as §1

[5] = system: RXRa homodimer (NR concentration 180 nM)
Summary of the method: as §1

[6] = system: THRa:RXRa (NR concentration 90 nM, RXRa partner concentration 90 nM)
Summary of the method: as §1

[7] = system: THRa homodimer (NR concentration 90 nM)
Summary of the method: as §1

[8] = system: VDR homodimer (NR concentration 270 nM)
Summary of the method: as §1

Sequence | PBM binding z-score [1] | PBM binding z-score [2] | PBM binding z-score [3] | PBM binding z-score [4] | PBM binding z-score [5] | PBM binding z-score [6] | PBM binding z-score [7] | PBM binding z-score [8]
CCTACTGGGCCATCAGGTCATCGATATCAACGTT | 2.83 | 2.31 | 2.29 | 0.257 | 1.58 | 3.45 | 3.33 | 1.24
GCAGACATGTGAAACGCAGGTAACTCAGGGTGGC | -0.931 | -0.194 | -0.391 | -0.691 | -0.0899 | 0.4 | -0.871 | -1.27
TCAAGTAGGTTACCAATGGGGCATTCAGCTTTCT | 1.04 | 1.42 | 0.77 | 1.45 | 0.978 | 0.342 | -0.498 | -0.25
ATCTCTAGTTAACAAGTTCAGTGAAAGAGAGGAC | 1.64 | 1.07 | 1.06 | 1.03 | 0.676 | 1.12 | 0.867 | 2.76
ATCGAAAGGTCGTGGGGTGAGTATACAGAAAGGC | 3.6 | 5.2 | 4.44 | 2.07 | 6.17 | 3.62 | 2.02 | 2.16
TGTCAAAGTTCAAAGGTAACGTGAGTATCCACAC | 4.01 | 6.45 | 6.06 | 4.32 | 7.77 | 3.39 | -0.326 | 4.31
ACTAGCAGGCCAAGGGTCCCTCAAGATTAGTCCG | 0.0685 | -0.0773 | -0.0696 | -0.495 | -0.0168 | -0.255 | -0.726 | -0.484
GGAACGAGGGCAATTTGATAGCAGAGTTTGATGG | 0.804 | 1.04 | 1.25 | 1.74 | 0.881 | 0.709 | -0.191 | 0.777
ACTAGCAGGCCAAGGGCCACTCAAGATTAGTCCG | 0.598 | 0.143 | 0.443 | -0.506 | 0.0111 | -0.212 | -0.921 | -0.964
TCGAGTTGGTTACCAATGGGGCATTCAGCTTTCT | -0.231 | -0.62 | -0.85 | 0.662 | -0.558 | -0.69 | -1.23 | -0.117
TCGAGTAGGTTAGTCGGGGCATTCACCCAACATA | 0.552 | 0.0959 | -0.000869 | 0.343 | 0.097 | 1.31 | 0.381 | 0.754
TCTGTTAGGTCAACGATGGTCAGCTAATCTGCTA | 3.65 | 4.38 | 4.93 | 1.61 | 3.2 | 3.73 | 2.76 | 0.727
ACTCGGAGGCCAAAGGTCAGAGCTACGCCAGTGA | 4.54 | 6.25 | 4.8 | 0.776 | 6.62 | 3.06 | -0.031 | 0.616
ATCGAAAGATCGAGGTGAGTATAGAGAAAGGGAA | -0.0948 | 0.227 | 0.358 | -0.896 | 0.294 | 0.955 | 0.245 | -0.151
CAAACTAGGTCAAGAGGGCAAAGTCCGCTTCCCG | 4.13 | 5.73 | 5.4 | 1.86 | 4.07 | 3.04 | 1.03 | 1.78
TAGCCTAGGTCATTGGGCCAGTATTGTACGCATC | 2.89 | 3.78 | 4.05 | 1.46 | 2.62 | 2.88 | 0.793 | 1.03
TCGAGTAGGTTAGGGGCATGCAGAATGGCGTCGA | 1.07 | 0.351 | 0.462 | 0.22 | 0.663 | 0.973 | 0.12 | 0.0612
ATCGAAATGTCGAGGTGAGTATAGAGAAAGGGAA | -0.158 | 0.381 | 0.595 | -0.737 | 0.198 | 1.24 | 0.217 | -0.583
AGAATGAGGTTACGAAAGATCAGGGAAACGCTTG | 0.671 | 2.26 | 1.68 | 1.11 | 2.73 | 2.89 | 0.487 | 0.194

Sequence | PBM binding z-score [1] | PBM binding z-score [2] | PBM binding z-score [3] | PBM binding z-score [4] | PBM binding z-score [5] | PBM binding z-score [6] | PBM binding z-score [7] | PBM binding z-score [8]
TTACCAAGGTGAGAGGTCGTTGATGCACGCCTTG | 1.97 | 2.58 | 1.3 | 0.404 | 3.24 | 2.6 | 1.11 | 1.66
TCTTGTAGATCAAGCAGGTTAAGCAAGCCTGAGT | 0.0597 | -0.0759 | -0.399 | 0.344 | 0.228 | 0.275 | -0.299 | -0.175
CGTCCAAGGTCAAAGATCAGTGAAGAGATGACGG | 3.86 | 6.12 | 6.48 | 3.73 | 6.79 | 3.85 | 1.87 | 2.6
TCTATTAGTTCATTAGGGCAACCGAAACAGCGGA | 2.52 | 2.4 | 2.37 | 3.46 | 1.12 | 1.45 | 0.899 | 3
TCGAGTAGGTTACCAATGGGGGATTCAGCTTTCT | 0.472 | 1.09 | 0.478 | 0.789 | 0.767 | 0.805 | 0.162 | -0.0448
TATACAGGGTCAACGGCCAGAGTACGAATGTCGA | 3.43 | 5.83 | 5.47 | 2.75 | 6.28 | 3.46 | 1.05 | 2.95
ATCTCTAGGTAAAGTCCAGTGAAAGATCGATAGA | 0.254 | 0.207 | 0.536 | 0.396 | -0.0378 | 0.245 | 0.0822 | 0.0331
TAGCCTAGGTCATTCAGGTGCCAGTATAGAAAGC | 2.67 | 4.44 | 3.98 | 1.73 | 2.97 | 3.13 | 1.06 | 1.66
CGAACTAGGTCAGAACAAGACAGTGAAGGATGAT | 1.79 | 2.37 | 3.15 | 0.577 | 1.31 | 1.32 | 0.101 | 0.237
GCTGCTAGGTCAACTGATGGTCAGTTAAAGCTCG | 3.55 | 5.17 | 5.45 | 1.51 | 2.85 | 3.15 | 1.05 | -0.147
CCTACTGGGCCAAAAACGTCATTGATGCCGATAA | -0.34 | -0.089 | -0.172 | -0.196 | 0.029 | -0.371 | -0.47 | -0.735
TGAATAAGGTTAAAGATCAGGGAACGTGGCGTCG | 1.04 | 2.51 | 1.72 | 0.599 | 3.39 | 2.48 | 0.616 | 0.301
CGTCCAAGGTCAAGGTCAGTGAAAGAGACTCGAA | 5.29 | 6.79 | 7.8 | 3.95 | 6.28 | 4.39 | 3.78 | 2.89
ATCTGTAGGTTACATCCGGGTCATTCAGGCTATG | 3 | 3.79 | 2.18 | 1.17 | 3.04 | 3.81 | 2.84 | 2.67
CCTAGCAGGCCAGGGTCACTCTAGCATTTCGCTT | 2.58 | 2.69 | 2.31 | 0.701 | 2.88 | 2.56 | 0.876 | 1.14
CCTAGCAGGCCTATCTGGGTCACTCAAGGCTTGA | 1.68 | 0.716 | 0.616 | -0.488 | 0.644 | 2.3 | 0.219 | -0.239
AGAACGAGCGCAATGAGTTGATAGCACGGGTGGC | -0.96 | -0.134 | -0.287 | -0.213 | -0.0749 | -0.609 | -1.01 | 0.00307
ATCGAAAGGTCGTGAGGTGAGGATACAGAAAGGC | 3.16 | 4.81 | 3.99 | 1.31 | 5.33 | 3.74 | 2.51 | 0.974
AGAATGAGGTTAAGATCAAGGAAACAGAATACAT | 0.789 | 2.02 | 1.57 | 1.13 | 2.68 | 2.39 | 0.555 | 0.551

Sequence | PBM binding z-score [1] | PBM binding z-score [2] | PBM binding z-score [3] | PBM binding z-score [4] | PBM binding z-score [5] | PBM binding z-score [6] | PBM binding z-score [7] | PBM binding z-score [8]
CCTCCTGGGCCACGAAAGGTCATTGATTCAGTGA | 4.56 | 4.7 | 4.3 | 0.0691 | 4.89 | 3.84 | 0.846 | 2.04
GATACAGGGTCAAGGCCAGAGTTCGCGTATTGAT | 4.11 | 5.64 | 5.19 | 2.9 | 6.18 | 3.64 | 1.21 | 4.76
ATCTCTAGGTAAAGACAGTTCAGTGAATGCAAAT | 0.886 | 0.452 | 0.798 | 0.247 | 0.363 | 1.05 | 0.425 | 1.14
ATATGTAGGTTATCGGGTCATTCCGTTTGCGCAT | 3.06 | 3.32 | 2.35 | 1.67 | 3.38 | 3.36 | 2.82 | 3.21
ACTATTAGTTGAGACGAGGGCTACCGATAGGTTG | -0.26 | 0.564 | 0.518 | 0.406 | 0.235 | 0.224 | -0.838 | -0.209
AGTCAAAGTTCATCTACGTAACGTAAGATATGCT | 3.64 | 5.4 | 6 | 4.59 | 4.55 | 1.88 | -0.445 | 4.34
GGAACGAGGGCATTCGAGTTGATGGCATGGCGAT | 0.552 | 1.05 | 1.17 | 3.15 | 0.655 | 2.96 | -0.631 | 3.46
GCAGACAGGTGAAAGGCAGGTAACTCAGGGTGGC | 0.611 | 0.314 | -0.0429 | -0.432 | 0.602 | 1.23 | 0.167 | -0.284
GTACCCAGGTGAATAGGTCGTTGATGAGTAGGCG | 1.16 | 1.5 | 0.814 | -0.431 | 1.18 | 1.31 | 0.537 | 0.0528
CCGAGTAGGTTATGTGGCATTCAGGCAACGGTGA | 0.908 | 0.273 | 0.223 | 0.434 | 0.208 | 0.162 | 0.415 | 0.153
ATATGTAGGTAATCGGGTCATTCAGTTTGCGCAT | 2.15 | 2.06 | 1.32 | 1.13 | 2.55 | 3.16 | 2.46 | 3.14
CCAATTAGTTGACCATAAGGGCAACCGAAGCTCG | 2.16 | 1.22 | 1.02 | 0.647 | 0.634 | 1.98 | 1.5 | 0.962
CCGACTGGGGTAAGGTTACCATAACGCACAGCCA | 1.12 | 0.907 | 0.859 | -0.0386 | 1.55 | 2.36 | 1.47 | 0.414
ACTAGCAGGCCAAGGGTCACTAAAGATTAGTCCG | 3.83 | 4.08 | 3.84 | 0.469 | 4.13 | 2.31 | 0.0838 | 1.07
CGAACTAGGTCAGAACAGGACAGTGATGGATGAT | 2.11 | 2.39 | 2.83 | 0.564 | 1.13 | 3.48 | 0.141 | 0.283
CGAAGTAGGTCATTGACAGGACAGTGAATAGTAA | 2.74 | 4.83 | 4.36 | 2.27 | 2.94 | 2.64 | 0.373 | 1.07
GCAGACAGGTGAAACGCACGTAACTCAGGGTGGC | -0.115 | 0.327 | 0.0511 | -0.335 | 0.528 | -0.124 | -0.367 | -0.768
GCTTGTAGATCAAGGTTAAAAAAGACTAAGCTAA | 0.0487 | 0.373 | 0.226 | 0.0617 | 0.736 | 1.14 | -0.222 | 0.0143
GCGACCGGGGCAAAGCAGGTTACCATAAGGTTGG | 1.47 | 1.97 | 1.54 | -0.485 | 0.949 | 3.71 | -0.0146 | -0.132
